High-throughput results as filed in PubChem BioAssay.
PostGolgi ctrl: inhibits growth of the yeast control strain | efflux-deficient yeast background strain, growth absorbance A615, 16 h | inhibition, % at 10 µM | 98,000 compounds, 5% hits | AID 738
Cav32 inh: inhibitors of human Cav3.2 T-type calcium channel | Cav3.2-expressing cells, Fluo-4 calcium fluorescence FDSS; hits give low values | B-score at 10 µM | O95180 | 100,000 compounds, 4% hits | AID 449739;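 active = single-dose well whose peak fluorescence ratio is a statistical outlier from its plate by either plate-standardised score or position-corrected B-score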
TNAP act DEA: human TNAP activation, intermediate phosphate acceptor | activation factor at 20 µM | purified TNAP, CDP-star luminescence, 100 mM DEA, 30 min; hits give high values; scale: 0 levamisole-inhibited, 1 vehicle-only enzyme | AID 813 | 64,000 tested, under 10 active;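 active = activation factor of at least 2 at 20 µM, relative to controls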
PostGolgi yeast: growth inhibition of a yeast mutant, post-Golgi transport screen; inhibition, % at 10 µM; post-Golgi transport phenotypic cell assay; AID 739; 98,000 compounds, 0.9% hits;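 also: yeast cells grown in 1536-well plates; yeast grown about 18 h at 30C before absorbance read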
hDAT+cocaine: human DAT dopamine uptake with cocaine, either direction; B-score at 10 µM; LLC-PK1 hDAT cells, [14C]-dopamine uptake with cocaine IC80; actives deviate in either direction; Q01959; 110,000 compounds, 1.3% hits; AID 449768;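 active = Z score or B-score, a plate-position-corrected score, falls beyond the plate's 99.7% confidence bounds, in either direction; inactive = both scores lie inside the 99.7% bounds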;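 also: scored against the spread of the other compound wells on the same plate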
Smad3 inh: inhibitors of human Smad3 transcription factor binding; P84022; inhibition, % at 25 µM; AID 630; 88,000 compounds, 0.29% hits; TR-FRET Smad3/Dy647-FoxH1 peptide binding, europium anti-His;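 active = compounds that reduce the energy-transfer binding signal between the protein and its labelled peptide by more than half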;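 also: 0% = Smad3 plus labelled peptide maximal FRET and 100% = peptide-only background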
* = called active by the depositor; x = no result given. Sampled rows, rich in hits. Any-hit rate of the full collection: about 8.7%. Rule as the data show it, unless noted: active = inhibition above about 30%; inactive = the rest.

SMILES	PostGolgi ctrl	Cav32 inh	TNAP act DEA	PostGolgi yeast	hDAT+cocaine	Smad3 inh
c1ccc(CN2CCN(c3nc(-c4ccccc4)nc(-n4ccnc4)n3)CC2)cc1	77*	-0.037	1	48*	0.65	-13
O=C(CSC(=S)N1CCOCC1)Nc1nc(-c2ccccc2)c(-c2ccccc2)o1	35*	-2.7	x	4	0.014	x
C/C(=N\NC(=O)c1ccc(Br)cc1)C1C(=O)c2ccccc2C1=O	-5	-4.2*	x	-4	-1.4	x
O=C(NCCN1CCOCC1)c1ccc(Cl)cc1	4	x	0.9	13	1.3	-1
CCc1cccc(NC(=O)CN(c2ccc(OC)cc2)S(=O)(=O)c2c(C)n[nH]c2C)c1	-1	-4.2*	1	5	0.33	4
CCC(=O)N(CCC(c1ccccc1)c1ccco1)Cc1cccs1 (stereo not given)	48*	-9.4*	x	-16	-0.24	0
Cc1cc(C)c(-n2c(C)cc(/C=C3/NC(=O)NC3=O)c2C)c(C)c1	64*	-6.1*	x	4	-0.13	18
COc1ccc(C2C=C(c3cccs3)Nc3nc(CCCO)nn32)cc1 (stereo not given)	45*	-12*	0.6	9	0.47	-3
Cc1cccc(NC(=O)c2cc(N3CCOCC3)nc3ccccc23)c1	4	-1.9	0.8	1	-0.78	-4
Cc1cc(O)cc(O)c1-c1onc(C(F)(F)F)c1-c1cscn1	0	-5.2*	0.9	-9	0.65	-13
Cc1ccc(SCC(=O)NC(=O)NCc2ccco2)cc1C	12	-6.6*	x	5	-0.93	x
CCS(=O)(=O)/N=C(\N)c1ccccc1	-7	x	0.8	25	-1.1	-11
O=C(NCCSc1c[nH]c2ccccc12)c1ccc2c(c1)OCO2	x	-3.6	x	x	-0.46	x
CCCn1c(NCc2c[nH]c3ccccc23)nc2ccccc21	0	-5.9*	x	-4	0.82	-4
O=C(c1ccc(Cl)cc1)c1cc(-c2ccccn2)c(N2CCOCC2)s1	49*	1.4	x	4	2.2	x
CCOC(=O)c1cnc(-n2nc(C)cc2C)nc1NCCc1ccccc1	39*	-4.1*	0.9	6	2	-8
NC(=O)CSc1ncc(-c2ccccc2)[nH]1	-9	-3	0.9	10	-0.14	-8
CCC(=O)Nc1cc(NC(=O)CSc2ncc(-c3ccc(F)cc3)n2Cc2ccco2)ccc1C	3	-8.8*	0.9	11	-0.14	-1
O=C1c2ccccc2C(=O)c2c(NC3CCCCC3)ccc(Nc3ccc(S(=O)(=O)O)cc3)c21	x	x	x	x	x	-1
CCCNS(=O)(=O)c1cc(Br)cc2c1N(C(=O)CC)CC2	34*	0.74	0.9	11	0.81	-15
O=C(/C=C(\O)c1ccc(Cl)cc1)C(=O)NNC(=O)C(O)(c1ccccc1)c1ccccc1	24	-8.6*	x	15	0.0059	-1
COc1cccc(NC(=O)C2C3C=CC4(O3)C2C(=O)N(C(C)C)C4C(=O)NC2CCCCC2C)c1 (stereo not given)	5	-1	0.8	3	-0.3	1
O=C(Nc1ccc2c(c1)OCO2)C(c1ccc(Cl)cc1)N1CCC2(CC1)OCCO2 (stereo not given)	18	-6.7*	0.9	1	-0.051	-10
COc1ccc(NC(=O)C(C/C=C(/C)Cl)C(C)=O)cc1 (stereo not given)	x	-0.3	x	x	0.64	-2
CC1(C)Oc2ccc(C(=O)N3CCOCC3)cc2N(CC(=O)N2CCOCC2)C1=O	9	0.93	0.9	2	-1.6	-7
SMILES	PostGolgi ctrl	Cav32 inh	TNAP act DEA	PostGolgi yeast	hDAT+cocaine	Smad3 inh
CCC1Oc2ccccc2N(CC(=O)NCCN2C(C)CCCC2C)C1=O (stereo not given)	-1	0.52	0.9	-4	-1.6	6
CC1=CCC(C(=O)N/N=C/c2cccs2)C(c2ccc(F)cc2)C1 (stereo not given)	45*	-5.3*	x	3	-1.1	-13
COc1ccc(NC(=O)c2cc3c(s2)CCC3)cc1S(=O)(=O)N1CCOCC1	8	0.055	x	-6	0.71	x
O=C(Nc1ccc(NC(=O)c2ccco2)nc1)c1ccccn1	9	-0.12	0.9	-5	0.21	10
COc1cc(NS(=O)(=O)c2ccc(Br)s2)cc(OC)c1	14	-5.8*	1	-13	-0.31	8
O=C(NC1CCCCC1)C(c1ccccc1)N(Cc1ccco1)C(=O)Cn1cnc2ccccc21 (stereo not given)	13	-5.9*	0.8	1	-0.015	x
CCCn1c(SCc2nc3sc(C)c(C)c3c(=O)[nH]2)nc2ccccc2c1=O	5	0.51	x	3	-0.49	x
Cc1c(C(=O)NCCSCc2ccc(Cl)cc2Cl)cccc1[N+](=O)[O-]	55*	-1	x	1	0.17	x
O=S(=O)(NCCSc1ccc(Cl)cc1)c1ccc2c(c1)OCCO2	31*	-8.7*	0.9	-3	0	-4
O=C(CSCc1cccc(CSCC(=O)Nc2ccccc2)n1)Nc1ccccc1	-4	-6.8*	x	3	2	-5
CC1(C)Cc2ccccc2C(N)=C1C#N	8	0.48	0.9	-17	1.8	2
COc1cc2[nH]c(=S)n(CCCN3CCOCC3)c(=O)c2cc1OC	-9	1	0.9	38*	-0.27	-4
CCn1c(CSc2nccn2C)nc2cc(C(=O)O)ccc21	3	-0.49	0.9	-1	-0.96	9
Cc1ccc(C(c2sc3nc(C)nn3c2O)N2CCN(c3ccccc3F)CC2)cc1 (stereo not given)	9	-5.5*	1	3	2.2	2
Cc1ccc(S(=O)(=O)NCc2ccco2)cc1C	7	-0.016	1	-3	1.2	-2
O=C(COc1ccc(Br)cc1CO)Nc1ccccc1F	23	-0.66	0.9	-6	0.39	1
O=C(CSc1n[nH]c(-c2ccc(Cl)cc2Cl)n1)Nc1ccccn1	33*	x	x	-3	x	x
CCCn1c(SCc2cc(=O)oc3ccc4ccccc4c23)n[nH]c1=O	-3	-3	0.9	30*	-0.32	-4
Cc1noc(C)c1COC(=O)c1cc2c3ccccc3n(C)c2s1	37*	0.11	0.9	-7	0.87	6
CC(NC(=O)Nc1ccc2c(c1)OCO2)C1CCCO1 (stereo not given)	1	0.011	0.9	-5	0.24	19
CCN(CC)c1cc(C)c2cc(NC(=O)CNC(C)=O)ccc2n1	33*	0.83	0.9	18	0.22	x
O=C(c1ccc(COc2ccccc2Br)o1)N1CCN(c2ccccn2)CC1	35*	-3.2	x	-3	2	-2
Cc1nc2ncnn2c(Nc2ccc3c(c2)OCCO3)c1C	x	-1.1	0.8	x	0.93	-3
COc1ccc2[nH]c(=O)c(CN(Cc3cccnc3)C(=O)Nc3ccccc3)cc2c1	94*	-2.2	1	105*	0.55	-10
CC(C)(C)C(=O)Nc1nc(=S)ss1	20	-5*	x	20	-0.0079	3
O=C(C1CCC1)N1CCc2cc(S(=O)(=O)N3CCc4ccccc4C3)ccc21	x	-1.2	0.9	x	-0.63	-1
